Test results as given in PubChem BioAssay AID492998 (Southern Research Specialized Biocontainment Screening …, 2010).
Screen size: about 2,300 compounds; about 550 (24%) were called active. Not all results are given here. Entries with a potency or affinity are not part of this list. Unmarked numbers belong to inactive results. The rule behind the calls is not given here.

Experiment: Vero E6 cell cytotoxicity, dose response, cytotoxicity control for non-replicating M. tuberculosis project, secondary assay (AID 492998);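 note: 100% = vehicle-treated cells and 0% = background wells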
Conditions: series mostly up to 20 µM; viability: at the top concentration
For CCCc1cc(C(=O)Nc2ccccc2SC)no1, the “viability” value was 109%.
For COC(=O)CCCC(=O)N1CCCC(C(=O)c2ccc(-c3ccccc3)cc2)C1 (centres undefined), the “viability” value was 105%.
For CSc1nnc(Cc2ccc3c(c2)OCO3)o1, the “viability” value was 103%.
With COc1cccc(/C=N/N2C(=O)CSC2=S)c1O the “viability” value was 81%.
In the case of O=C(OCn1nnc2ccccc2c1=O)c1cccs1, the “viability” value is reported as 104%.
For COc1ccc2cc(C(=O)C3CCCN(Cc4cccc(C)n4)C3)ccc2c1 (centres undefined), the “viability” value was 73%.
With S=c1c2c(nc3nc[nH]n13)CCC2 the “viability” value was 101%.
In the case of CC1(C)CC(=O)C2=C(C1)OC(N)=C(C#N)C2C#Cc1ccccc1 (centres undefined), the “viability” value is reported as 101%.
With Cc1ccc(NC(=O)C(=O)NNC(=O)c2ccccc2C)cc1Cl the “viability” value was 87.8%.
For O=C(NC1CCOc2ccccc21)c1ccc(Cl)nc1 (centres undefined), the “viability” value was 92.5%.
With CCOC(=O)COc1ccc(C(=O)Nc2cccc(Cl)c2C)cc1 the “viability” value was 91.2%.
For CCOC(=O)C(=CNNc1cccc(Cl)c1)C(=O)OCC, the “viability” value was 90.4%.
For Cc1cc(OCCOCCNCc2ccccc2)ccc1C(C)C, the “viability” value was 95.5%.
For O=C(OCC#CCSc1nc2ccccc2o1)c1ccco1, the “viability” value was 96.6%.
In the case of O=C(Nc1ccccc1N1CCCC1)c1cccc(F)c1, the “viability” value is reported as 103%.
For O=C(CCNc1cccc(F)c1)c1cccc([N+](=O)[O-])c1, the “viability” value was 81%.
For C/C(=N\O)c1cc(Cl)ccc1O, the “viability” value was 94.6%.
In the case of COc1ccc(O)c(C(=O)CC(=O)c2ccc(F)cc2)c1, the “viability” value is reported as 74%.
For CC12CC3CC(C)(C1)CC(C(=O)N1CCCC1)(C3)C2, the “viability” value was 110%.
In the case of CSc1ccc(CNc2ncc(-c3cccc([N+](=O)[O-])c3)n2C)cc1, the “viability” value is reported as 95.1%.
In the case of COc1cccc(NC(=O)COC(=O)Cc2ccc(Br)cc2)c1, the “viability” value is reported as 108%.
With CC(C)(C)NCC1(CO)SC(N)=NC1=O (centres undefined) the “viability” value was 95.3%.
For Cc1cc(C)nc(SC2CC(=O)N(c3ccc(C)c(C)c3)C2=O)n1 (centres undefined), the “viability” value was 72.2%.
For Cc1ccc2nc(C)c3c(c2c1)COC3, the “viability” value was 100%.
For O=C(COc1ccccc1)NC1CCCCC1, the “viability” value was 107%.
In the case of O=C(OCn1nnc2ccccc2c1=O)C1CCCCC1, the “viability” value is reported as 94.4%.
For Cc1cc2cc(CNC(=O)COc3ccccc3)ccc2n1C, the “viability” value was 96.2%.
For CC1CC(C)CN(CCOCCSc2ccc(Cl)cc2)C1 (centres undefined), the “viability” value was 87%.
With COc1ccc(Cl)cc1N=Cc1c(O)c2ccccc2oc1=O the “viability” value was 76.4%.
With O=C(COC(=O)c1cc(Br)ccc1Cl)NC1CCCC1 the “viability” value was 105%.
For COC(=O)COc1ccc(S(=O)(=O)N2CCN(c3ccccc3F)CC2)cc1, the “viability” value was 102%.
With O=C1/C(=C\c2ccco2)SC(=S)N1c1ccc(O)cc1 the “viability” value was 103%.
In the case of Cc1ccccc1OCCC(=O)OCC(=O)NNC(=O)c1cccs1, the “viability” value is reported as 104%.
For CCSc1ncc(/C=N/Nc2ccc(Cl)cc2)n1C, the “viability” value was 90.2%.
With O=C(COC(=O)CCc1c[nH]c2ccccc12)Nc1ccc([N+](=O)[O-])cc1 the “viability” value was 101%.
With CCCCOC(=O)C1CCCC(C(=O)OCCCC)N1 (centres undefined) the “viability” value was 113%.
With O=C(COc1ccc2c(c1)CCC2)Nc1ccccn1 the “viability” value was 95.7%.
With O=C1NC(=O)N(Cc2ccc(F)cc2)C(=O)/C1=C\c1ccc([N+](=O)[O-])s1 the “viability” value was 93.5%.
For O=C1NC(=O)N(Cc2ccco2)C(=O)/C1=C\c1cccn1CCOc1ccc(Cl)cc1, the “viability” value was 98.7%.
In the case of OC(CNCCc1ccc(C(F)(F)F)cc1)COc1cccc2ccccc12 (centres undefined), the “viability” value is reported as 82%.
For O=C(COC(=O)c1cc(Cl)ccc1O)c1ccc2c(c1)OCO2, the “viability” value was 105%.
In the case of O=C1CC(Sc2ncccn2)C(=O)N1c1ccccc1C(F)(F)F (centres undefined), the “viability” value is reported as 102%.
For CCOC(=O)c1c(NC(=O)C2COc3ccccc3O2)sc2c1CC(C)(C)NC2(C)C (centres undefined), the “viability” value was 85.6%.
In the case of CCOC(=O)CCS(=O)(=O)c1nc(-c2ccccc2)cc(C(F)(F)F)n1, the “viability” value is reported as 95.2%.
For CCOc1ccc2ccccc2c1/C=N/NC(=O)c1ccncc1, the “viability” value was 95.5%.
With COc1ccc(NC(=O)Nc2ccc(O)c3ccccc23)cc1 the “viability” value was 75.5%.
In the case of Cc1ccc(S(=O)(=O)/N=C(\CCl)N2CCOCC2)cc1, the “viability” value is reported as 96.7%.
For Cc1cc(CN(C)C)c(O)c(C2(C)CCCCC2)c1, the “viability” value was 106%.
With CCCCNC(=O)N1CCc2ccccc2C1 the “viability” value was 96.6%.
In the case of CCOc1ccccc1OC(=O)c1cc2ccccc2oc1=O, the “viability” value is reported as 95.6%.
With Cc1ccc(NC(=O)C2CC2c2ccccc2)cc1 (centres undefined) the “viability” value was 97.4%.
With CN(/N=C/c1ccc([N+](=O)[O-])o1)c1ccccc1 the “viability” value was 114%.
In the case of O=c1oc(-c2ccccc2[N+](=O)[O-])nc2ccccc12, the “viability” value is reported as 92.6%.
With COc1ccc(OC)c(N2C(=O)NC(=O)/C(=C/c3ccc([N+](=O)[O-])s3)C2=O)c1 the “viability” value was 88.5%.
For CCC(=O)N1CCN(c2cc3c(cc2F)c(=O)c(C(=O)O)cn3CC)CC1, the “viability” value was 97.8%.
For O=C(COC(=O)c1ccccn1)Nc1cccc(Cl)c1Cl, the “viability” value was 97.1%.
For CCOC(=O)C1CCCN(Cc2nc(Cc3ccccc3Cl)no2)C1 (centres undefined), the “viability” value was 110%.
With CCCCCOc1ccc(CSC2=NCCN2)cc1[N+](=O)[O-] the “viability” value was 78%.
With Cc1cc(Br)ccc1OCCCCN1CCC(C)CC1 the “viability” value was 98%.
In the case of CCc1ccc(C(C)NC(=O)C2CCCO2)cc1 (centres undefined), the “viability” value is reported as 109%.
With COc1cccc(NC(=O)c2ccc(Cn3cc([N+](=O)[O-])cn3)o2)c1 the “viability” value was 115%.
In the case of O=C(Nc1ccc(S(=O)(=O)N2CCOCC2)cc1)c1ccc([N+](=O)[O-])s1, the “viability” value is reported as 74.6%.
In the case of Cc1ccc(-c2ccc(/C=N/NC(=O)CN3CCOCC3)o2)cc1[N+](=O)[O-], the “viability” value is reported as 87.5%.
With CC1CCN(S(=O)(=O)c2cccc(C(=O)Oc3ccc([N+](=O)[O-])cc3)c2)CC1 the “viability” value was 101%.
For CCS(=O)(=O)c1ncc(Cl)c(C(=O)Nc2ccc(S(=O)(=O)N3CCC(C)CC3)cc2)n1, the “viability” value was 88.8%.
In the case of CCN1CCN(Cc2cc(C(C)(C)C)c(O)c(C(C)(C)C)c2)CC1, the “viability” value is reported as 98.1%.
In the case of O=C(N/N=C/c1ccc(OC(=O)c2cccs2)cc1)c1ccccn1, the “viability” value is reported as 100%.
In the case of COc1cc(C2C3=C(CC(C)(C)CC3=O)OC(N)=C2[N+](=O)[O-])ccc1O (centres undefined), the “viability” value is reported as 98.8%.
In the case of CC(C)CCNCC(O)CON=C1c2ccccc2-c2ccccc21 (centres undefined), the “viability” value is reported as 82.9%.
For O=C(O)c1ccc(NS(=O)(=O)/C=C/c2ccccc2)cc1O, the “viability” value was 95.3%.
For CCOc1ccc(NC(=O)CCC(=O)N/N=C/c2ccc([N+](=O)[O-])s2)cc1, the “viability” value was 78.7%.
With Cc1cccc(NCc2ccc([N+](=O)[O-])s2)c1 the “viability” value was 87.4%.
In the case of CCCOC(=O)c1ccc(NC(=O)Cc2cccs2)cc1, the “viability” value is reported as 109%.
For O=C(NNc1ccc([N+](=O)[O-])cc1)c1ccccc1Cl, the “viability” value was 101%.
For CCOC(=O)N/N=C\c1ccc([N+](=O)[O-])s1, the “viability” value was 81.2%.
For O=C(N/N=C/c1ccc(Br)s1)c1ccccc1[N+](=O)[O-], the “viability” value was 79.6%.
For Cc1ccc(C2=N/C(=C\c3cccnc3)C(=O)O2)cc1, the “viability” value was 106%.
For CCOC(=O)c1cc(COc2cc(Cl)cc(Cl)c2)on1, the “viability” value was 98.4%.
With O=C(c1cc2ccccc2o1)c1nc2c(n1O)CCCCC2 the “viability” value was 104%.
In the case of Nc1cccn2c(-c3ccc(Cl)cc3)cnc12, the “viability” value is reported as 101%.
With CC1(C(=O)OCC(=O)Nc2nnc(-c3ccccc3)o2)CC1(Cl)Cl (centres undefined) the “viability” value was 71.1%.
With CCOC(=O)C1CCCc2c1[nH]c1c(C(N)=O)cccc21 (centres undefined) the “viability” value was 106%.
With Cc1ccc(Oc2c(C(N)=O)cc([N+](=O)[O-])cc2[N+](=O)[O-])cc1 the “viability” value was 94.9%.
With COc1cc(/C=C/c2ccc3c([N+](=O)[O-])cccc3n2)ccc1OCC(=O)O the “viability” value was 99.9%.
For CCC1CCc2sc(C(=O)NNC(=O)c3ccncc3)cc2C1 (centres undefined), the “viability” value was 106%.
In the case of CN(CCS(=O)(=O)c1ccc(Cl)cc1)Cc1cccnc1, the “viability” value is reported as 85%.
For CC(=O)c1ccc(NC(=O)c2cc(CC(C)C)on2)cc1, the “viability” value was 106%.
In the case of CC(C)(C)Nc1nc(NC(C)(C)C)nc(-n2ccnc2)n1, the “viability” value is reported as 79.9%.
For O=C(NC(=S)Nc1ccc(F)cc1)C1CCCCC1, the “viability” value was 89.2%.
In the case of COC(=O)COc1cccc(NC(=O)c2ccc(Cl)cc2)c1, the “viability” value is reported as 106%.
For Cc1cc(Br)ccc1OCC(=O)NNC(=O)C(=O)Nc1ccccc1, the “viability” value was 102%.
In the case of CC(C)c1ccc(OCC(=O)NNC(=O)c2cnccn2)cc1, the “viability” value is reported as 91%.
In the case of CCc1ccc(OCC(=O)Nc2ccncc2)c(Br)c1, the “viability” value is reported as 96.3%.
In the case of Cc1cc(OCC(=O)Nc2ccncc2)ccc1Br, the “viability” value is reported as 108%.
In the case of CCc1ccc(NC(=O)C(=O)NNC(=O)COc2cccc(OC)c2)cc1, the “viability” value is reported as 97.4%.
In the case of O=C(Oc1cccnc1)c1ccc(Cl)c(Cl)c1, the “viability” value is reported as 121%.
For Cc1cc(NC(=O)COc2ccccc2)ccc1Cl, the “viability” value was 90.2%.
For O=C(NNC(=O)c1ncc(Cl)c(Cl)c1Cl)c1ccc(F)cc1, the “viability” value was 87%.
For Cc1cc2cc(CNC(=O)C3CCCC3)ccc2n1C, the “viability” value was 105%.
In the case of O=C(CCC1CCCCC1)NCc1ccc(F)cc1, the “viability” value is reported as 105%.
With Clc1ccc(SCCCCN2CCNCC2)cc1 the “viability” value was 85%.
In the case of O=C(NCC1CCCCC1)c1ccc([N+](=O)[O-])cc1, the “viability” value is reported as 94.3%.
With CCCCOC(=O)c1ccc(NC(=O)c2nn(C)cc2Br)cc1 the “viability” value was 79.3%.
For O=C(NCCSc1ccccc1)c1ccc(Br)cc1, the “viability” value was 107%.
For Cc1ccc2cc(/C=N/NC(=O)[C@H](C)NC(=O)OC(C)(C)C)c(Cl)nc2c1, the “viability” value was 95.6%.
For CN1CC(=O)NC1=NC(=O)C12CC3CC(CC(C3)C1)C2, the “viability” value was 77.2%.
In the case of Cc1cc(Br)ccc1OCCCCN1CCCCC1, the “viability” value is reported as 80.3%.
With CCOC(=O)c1csc(NC(=O)COc2ccc(Cl)cc2Cl)n1 the “viability” value was 98.5%.
In the case of CCOc1ccc(Cn2c(=O)oc3ccccc32)cc1, the “viability” value is reported as 102%.
With CC1C/C(=N/N2C(=O)CSC2=S)CC(C)(C)C1 (centres undefined) the “viability” value was 96.3%.
For CC1=C(/C=C/C(C)=N\NC(=O)c2ccncc2)C(C)(C)CCC1, the “viability” value was 95.3%.
For C/C(=N/NC(=O)c1ccncc1)C1=C(O)CC(C)(C)CC1=O, the “viability” value was 107%.
In the case of C=CCNCC(=O)N1N=C(c2ccc3ccccc3c2)CC1c1ccc(OC)cc1 (centres undefined), the “viability” value is reported as 76.9%.
With CCn1ccc(C(=O)Nc2cccc(Cl)c2)n1 the “viability” value was 99.4%.
In the case of CCn1nnc(NC(=O)c2sc3ccccc3c2Cl)n1, the “viability” value is reported as 93.4%.
For CCCc1cc(C(=O)Nc2cccc(C(C)=O)c2)no1, the “viability” value was 104%.
With CC(C)(C)c1ccc(OCCC(=O)OCC(=O)NC2CCCCC2)cc1 the “viability” value was 80.5%.
For COC(=O)CCC(=O)Nc1sc(Cc2ccccc2)c(C)c1C(N)=O, the “viability” value was 93.4%.
In the case of COc1ccc(C(CNC(=O)c2cccc(NS(=O)(=O)c3ccc(C)c(F)c3)c2)N2CCCC2)cc1 (centres undefined), the “viability” value is reported as 92%.
